These results are taken from PubChem BioAssay (NCI).

Some test systems named below: NCI-H23 lung; NCI-H226 lung; NCI-H322M lung; HOP-62 NSCLC; NCI-H460 lung; HOP-92 NSCLC; NCI-H522 lung; A549/ATCC NSCLC; 786-0 renal; COLO 205 colon; DU-145 prostate; K-562 leukemia; MALME-3M melanoma; MDA-MB-231 breast; RXF 393 renal; SF-268 CNS; SF-295 CNS; SF-539 CNS; M14 melanoma; UACC-257 melanoma.
Holding throughout (experiment): NCI-60 one-dose screen, 48 h (100 = growth as untreated, 0 = no growth, -100 = all killed)
Common to all, as to settings: 10 µM unless noted

The panel holds about 83,000 compounds, 20% with a hit somewhere; the sample as a whole holds those more often.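 Interpretation: 100, growth as untreated; towards 0, rising growth inhibition; 0, no net growth; 0 to -100, cell death. Compounds scoring below 10 were considered active.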 Values without a mark were called inactive. The source made the active and inactive calls.

For `COC(=O)[C@]12CC[C@@H](C)[C@H](C)[C@@H]1C1=CC[C@@H]3[C@@]4(C)C[C@@H](O)OC[C@](C)(C=O)C4C(=O)C[C@@]3(C)[C@]1(C)CC2` (some centres undefined), the growth is 5.09% (active) in the assay with NCI-H23 lung; -21.5% (active) with NCI-H226 lung; 27.6% in the assay with NCI-H322M lung; 13% with HOP-62 NSCLC; -13% (active) with NCI-H460 lung; -28.6% (active) in the assay on HOP-92 NSCLC. Besides, the growth is -41.9% (active) in the assay with NCI-H522 lung; 7.39% (active) in the assay with A549/ATCC NSCLC; 2.91% (active) with 786-0 renal; -94.4% (active) in the assay with COLO 205 colon; 14.5% with DU-145 prostate; 3.89% (active) in the assay with K-562 leukemia. The growth was -8.79% (active) in the assay with MALME-3M melanoma; -14.9% (active) in the assay on MDA-MB-231 breast; -7.01% (active) in the assay on RXF 393 renal; 34.9% in the assay on SF-268 CNS; 1.62% (active) in the assay on SF-295 CNS; 7.45% (active) in the assay with SF-539 CNS. Moreover, the growth in the assay with M14 melanoma is 6.13% (active).

On to `c1csc(-c2nc(-c3cc4ccccc4c(N4CCOCC4)n3)cs2)c1`, for which the growth was 87.8% in the assay with NCI-H23 lung; 107% in the assay with NCI-H226 lung; 94.1% in the assay on NCI-H322M lung; 97.6% with HOP-62 NSCLC; 100% in the assay with NCI-H460 lung; 116% with HOP-92 NSCLC. Besides, the growth with NCI-H522 lung was 93.8%; in the assay with A549/ATCC NSCLC, 95.6%; in the assay with 786-0 renal it was 96.9%; with COLO 205 colon, 20.5%; with DU-145 prostate, 113%; with K-562 leukemia it was 102%. Further, the growth in the assay on MALME-3M melanoma was 0.576% (active); with MDA-MB-231 breast, 88.7%; in the assay with RXF 393 renal, 111%; with SF-268 CNS, 91.6%; in the assay with SF-295 CNS, 101%; with SF-539 CNS, 103%. Further, the growth was 17.3% in the assay on UACC-257 melanoma and 49.1% with M14 melanoma.

Take `Cn1cc(-c2csc(-c3cn(CCN)c4ccc(Br)cc34)n2)c2cccnc21`: the growth in the assay on NCI-H23 lung is 78.4%; with NCI-H226 lung, 85.1%; in the assay with NCI-H322M lung it was 75.3%; in the assay with HOP-62 NSCLC, 67.2%; in the assay on NCI-H460 lung, 16.4%; with HOP-92 NSCLC, 45.9%. Also, the growth was 90.6% with NCI-H522 lung; 37.5% in the assay on A549/ATCC NSCLC; 73.1% in the assay on 786-0 renal; -5.13% (active) with COLO 205 colon; 58.5% in the assay with DU-145 prostate; 18.1% with K-562 leukemia. For the same compound, the growth with MALME-3M melanoma was 97.5%; in the assay on MDA-MB-231 breast, 62.4%; in the assay with RXF 393 renal, 75.6%; in the assay with SF-268 CNS, 78.4%; in the assay with SF-295 CNS, 100%; with SF-539 CNS, 82.5%. Moreover, the growth is 92.8% with UACC-257 melanoma and 86.1% in the assay with M14 melanoma.

In the case of `CC1(C)CC[C@]2(C(=O)NCCNCCN)CC[C@]3(C)C(=CC[C@@H]4[C@@]5(C)CCC(=O)C(C)(C)[C@@H]5CC[C@]43C)[C@@H]2C1`, the growth in the assay on NCI-H23 lung was 93.3%; in the assay on NCI-H226 lung it was 78.1%; in the assay with NCI-H322M lung, 81.1%; in the assay on HOP-62 NSCLC it was 70.4%; with NCI-H460 lung, -55.8% (active); in the assay with HOP-92 NSCLC, 39.7%. The growth in the assay with NCI-H522 lung is 27.2%; in the assay with A549/ATCC NSCLC it was 32.6%; with 786-0 renal it was 78.3%; with COLO 205 colon, -66.6% (active); in the assay with DU-145 prostate, 32.5%; in the assay on K-562 leukemia, -47.9% (active). The growth in the assay on MALME-3M melanoma was -65% (active); in the assay with MDA-MB-231 breast, 6.83% (active); in the assay with RXF 393 renal, 50.1%; in the assay on SF-268 CNS, 72.7%; with SF-295 CNS, 96.7%; in the assay on SF-539 CNS it was 76.5%. The figures for the growth in the assay on UACC-257 melanoma and in the assay with M14 melanoma were 92.8% and -63.4% (active), respectively.

Regarding `COc1ccc(C2CC(=O)c3c(nc4ccc(Cl)cc4c3N)C2)cc1` (centres undefined), the growth is 102% in the assay with NCI-H23 lung; 104% in the assay on NCI-H226 lung; 104% in the assay on NCI-H322M lung; 109% in the assay with HOP-62 NSCLC; 104% in the assay on NCI-H460 lung; 98.3% with HOP-92 NSCLC. Moreover, the growth with NCI-H522 lung is 100%; in the assay on A549/ATCC NSCLC, 106%; in the assay on 786-0 renal, 97%; with COLO 205 colon it was 114%; in the assay on DU-145 prostate, 101%; in the assay on K-562 leukemia, 93.4%. Besides, the growth was 106% in the assay with MALME-3M melanoma; 114% in the assay on MDA-MB-231 breast; 99.3% in the assay on RXF 393 renal; 108% in the assay on SF-268 CNS; 95.4% in the assay with SF-295 CNS; 107% in the assay with SF-539 CNS. Besides, the results for the growth with UACC-257 melanoma and in the assay with M14 melanoma were 113% and 103%, respectively.

Regarding `CC(C)(C)n1cc(-c2ccnc(NCCCNS(=O)(=O)c3ccc(Cl)cc3)c2)c(-c2cccc(F)c2)n1`, the growth in the assay on NCI-H23 lung is 70.9%; in the assay on NCI-H226 lung, 80.9%; with NCI-H322M lung, 98.5%; with HOP-62 NSCLC it was 93%; in the assay on NCI-H460 lung it was 59.4%; with HOP-92 NSCLC, 73.6%. Moreover, the growth is 84.2% in the assay on NCI-H522 lung; 61.9% with A549/ATCC NSCLC; 71.4% with 786-0 renal; 43.4% in the assay on COLO 205 colon; 87% with DU-145 prostate; 24.8% with K-562 leukemia. Also, the growth was 73.8% in the assay with MALME-3M melanoma; 81.6% with MDA-MB-231 breast; 72% in the assay with RXF 393 renal; 86.6% with SF-268 CNS; 68.2% in the assay on SF-295 CNS; 75% in the assay with SF-539 CNS. In addition, the growth was 93.1% in the assay with UACC-257 melanoma and 77.7% in the assay with M14 melanoma.

In the case of `O=C1CN(c2ccccc2)C(=O)C1C(=O)Nc1ccc(Cl)c(Cl)c1` (centres undefined), the growth in the assay on NCI-H23 lung is 31.2% [100 µM]; in the assay on NCI-H226 lung it was 41.6% [100 µM]; with NCI-H322M lung, 19.6% [100 µM]; in the assay with HOP-62 NSCLC, 9.46% [100 µM] (active); with NCI-H460 lung, -2.82% [100 µM] (active); with HOP-92 NSCLC it was 10.6% [100 µM]. The growth was 8.5% [100 µM] (active) with NCI-H522 lung; 16.2% [100 µM] in the assay with A549/ATCC NSCLC; 0.0265% [100 µM] (active) in the assay on 786-0 renal; -23.1% [100 µM] (active) in the assay on COLO 205 colon; 38.9% [100 µM] with DU-145 prostate; 20.1% [100 µM] with K-562 leukemia. Further, the growth is -11.7% [100 µM] (active) with MALME-3M melanoma; 27.2% [100 µM] in the assay with MDA-MB-231 breast; 34.7% [100 µM] in the assay with RXF 393 renal; 31.2% [100 µM] with SF-268 CNS; 0.977% [100 µM] (active) in the assay with SF-295 CNS; -9.88% [100 µM] (active) in the assay on SF-539 CNS. Also, the growth in the assay with UACC-257 melanoma is 16.2% [100 µM]; in the assay with M14 melanoma, 28.8% [100 µM].
